Screening data deposited in PubChem BioAssay by National Center for Advancing Translational Sciences (NCATS).
Hits are enriched below; roughly 2.4% of the tested compounds scored in any of these assays.
D2 PAM-1 = HTS Assay for Positive Allosteric Modulators of the Human D2 Dopamine Receptor: Primary Screen for Potentiators; D(2) dopamine receptor (Homo sapiens), P14416; HEK293 T-REx D2, calcium flux, EC20 dopamine potentiation; potentiation, % at 10 µM; AID 485347, 2010; 340,000 tested, 0.34% active;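 active = potentiation over 3 SD above the plate norm, cut at about 30% in these data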
Target sequence (P14416 whole entry, looked up): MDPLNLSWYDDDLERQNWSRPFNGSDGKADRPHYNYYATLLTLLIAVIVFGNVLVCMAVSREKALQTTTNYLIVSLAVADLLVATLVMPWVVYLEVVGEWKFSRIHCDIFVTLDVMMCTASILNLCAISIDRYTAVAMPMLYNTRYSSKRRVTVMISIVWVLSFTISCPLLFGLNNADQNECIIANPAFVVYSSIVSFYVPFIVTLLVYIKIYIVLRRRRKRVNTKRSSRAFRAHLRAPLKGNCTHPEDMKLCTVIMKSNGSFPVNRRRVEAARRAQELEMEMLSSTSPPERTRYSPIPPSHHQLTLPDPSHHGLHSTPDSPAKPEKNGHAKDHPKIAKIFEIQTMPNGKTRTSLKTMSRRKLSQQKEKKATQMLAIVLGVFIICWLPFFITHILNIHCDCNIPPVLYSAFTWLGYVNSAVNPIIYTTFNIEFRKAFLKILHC
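Tetracycline-induced HEK293 T-REx cells force-coupled to calcium signalling expressed D2; compounds were pin-added after a 10 s baseline, read kinetically 180 s, then an EC20 dopamine challenge followed with a further 180 s calcium read.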
D2 ag-1 = Beta-Arrestin HTS for Positive Allosteric Modulators of the Human D2 Dopamine Receptor: Agonists. D(2) dopamine receptor (Homo sapiens), P14416. 360,000 tested, 0.084% active. AID 624465, 2012. activation, % (no concentration beside the values). DiscoveRx PathHunter D2 beta-arrestin, luminescence, 90 min; 100% = 57 uM dopamine signal; in the data active = activation above about 40%; inconclusive = between about 15% and that limit
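DiscoveRx PathHunter D2 beta-arrestin cells (2,100/well) attached overnight, then compound-stimulated 90 min at 37 C in HBSS/10 mM HEPES/0.1% Tween-20 buffer; beta-galactosidase complementation read by luminescence after 1 h at ambient temperature. Dopamine 57 uM final (EC100) as control.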
D2 PAM-2 = Beta-Arrestin HTS for Positive Allosteric Modulators of the Human D2 Dopamine Receptor: Potentiators; D(2) dopamine receptor (Homo sapiens), P14416; DiscoveRx D2 beta-arrestin cells, luminescence, 90 min; 100% = 57 uM dopamine signal; potentiation, % (no concentration beside the values); 360,000 tested, 0.23% active; AID 624464, 2012; in the data active = potentiation above about 50%; inconclusive = mostly about 30% to 49%
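PathHunter beta-arrestin assay in DiscoveRx D2 cells. Compounds were added with an EC20 of dopamine (50 nM final) for 90 min at 37 deg C. Luminescence was read 1 h after detection reagent, with 57 uM dopamine as the EC100 control.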
D2 antag = HTS Assay for Allosteric Antagonists of the Human D2 Dopamine Receptor: Primary Screen for Antagonists | 340,000 tested, 2% active | AID 485344, 2010 | inhibition, % at 10 µM | HEK293 TREx D2 cells, calcium flux, dopamine EC80 | D(2) dopamine receptor (Homo sapiens), P14416; in the data active = inhibition above about 30%; inactive = below that, where a call was filed
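Calcium mobilization kinetics were recorded at 1 s intervals in tetracycline-induced HEK293 T-REx D2 cells, first for 180 s after compound addition and then 180 s after EC80 dopamine.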
D2 ag-2 = HTS Assay for Allosteric Agonists of the Human D2 Dopamine Receptor: Primary Screen for Agonists | D(2) dopamine receptor (Homo sapiens), P14416 | HEK293 T-REx D2 cells, calcium flux agonist mode | activation, % at 2 µM | 340,000 tested, 0.53% active | AID 485358, 2010;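 active = activation over 3 SD above normal in the single-dose calcium agonist read, cut at about 30% in these data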
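Agonism is scored from calcium flux in a force-coupled, inducible HEK293 cell line expressing D2, read kinetically for 180 s after compound addition against dopamine controls.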
Large screens that a line does not name were inactive.

COCCCNCCCCOc1ccccc1-c1ccccc1	D2 antag 89.4
O=C(Oc1ccc(Cl)cc1)N1CCCCC1	none
CCCN1CCN(c2ncc3c(n2)CCN(Cc2ccc(OC)c(OC)c2OC)C3)CC1	none (no result: D2 ag-1, D2 PAM-2, D2 antag)
Cc1cccc(CN2CCN(C(c3ccccc3)c3ccc(Cl)cc3)CC2)c1 (stereo not drawn)	D2 antag 30.9
COc1ccc(NC(=O)N2CCN(S(C)(=O)=O)CC2)cc1	D2 antag 34.1
COc1cccc(C(=O)O/N=C(\N)c2ccccn2)c1	D2 PAM-2 55
O=C(O)CNC(=O)c1ccccc1NC(=O)c1ccco1	none
CC1CC(=O)N(CC(=O)Nc2ccc(OC(F)(F)F)cc2)c2ccccc2S1 (stereo not drawn)	none (no result: D2 ag-1, D2 PAM-2, D2 antag)
CN1CCC(=C2c3ccccc3C=Cc3ccccc32)CC1	D2 antag 77.1
Cc1nn(-c2ccccn2)c2c1C(=O)C(Br)CC2 (stereo not drawn)	D2 ag-1 inconclusive, D2 PAM-2 53.6
COc1ccc(Cl)cc1NC(=O)CN(C)C(=O)c1ccc(OCc2ccccc2)c(OC)c1	D2 antag 36.9
O=C(c1n[nH]c2ccccc12)N1CCOCC1	D2 antag 39
COc1cc(Br)cc(/C=N/N(CCO)C2=NS(=O)(=O)c3ccccc32)c1OC	D2 antag 38
CCOC(=O)c1cc2c(=O)n3ccccc3nc2n(CC2CCCO2)c1=NC(=O)c1ccc(F)cc1 (stereo not drawn)	none (no result: D2 ag-1, D2 PAM-2, D2 antag)
Cc1ccc(S(=O)(=O)N(Cc2ccccc2F)C(=O)N2CCN(C)CC2)cc1	none
COc1cc(C(=O)OC(C)C(=O)N2CCCC2)cc2c1OCCO2 (stereo not drawn)	D2 antag 67.1
COc1cccc(NC(=O)CSc2nc3c(c(-c4ccco4)c2C#N)CCCC3)c1	D2 PAM-1 41.7
COc1cccc(NC(=O)Cn2c(=O)n(CCc3ccccc3)c(=O)c3c4c(sc32)CN(C(C)=O)CC4)c1	none (no result: D2 ag-1, D2 PAM-2, D2 antag)
CCOC(=O)c1ccc(NC(=O)c2c(N3CCCC3=O)c3cc(OC)ccc3n2C)cc1	none (no result: D2 ag-1, D2 PAM-2, D2 antag)
COc1ccc(C(=O)c2c(C(F)(F)F)oc3c2C(=O)c2ccccc2C3=O)cc1OC	D2 ag-1 inconclusive, D2 PAM-2 inconclusive, D2 antag 31
COc1ccccc1C1CCN(Cc2cccc([N+](=O)[O-])c2)CC1	D2 antag 110.0
CCOC(=O)c1c(S(=O)(=O)NCC(=O)Nc2ccc(C)c(N(C)C)c2)c(C)n(C)c1C	none (no result: D2 ag-1, D2 PAM-2, D2 antag)
O=C(COC(=O)c1cc([N+](=O)[O-])ccc1N1CCOCC1)Nc1ccc(Cl)cc1	D2 antag 41.8
COc1ccccc1CN1CC(C(=O)NCCN(C)CCc2ccccc2)CCC1=O (stereo not drawn)	D2 ag-2 45.5
Cc1ccc(C)c(N2CCN(CCCNC(=O)Cn3c(=O)c4cccn4c4cccnc43)CC2)c1	D2 antag 63
CCOc1ccc(N2CC(C(=O)NCCN3C(=O)S/C(=C\c4ccc(OC)cc4)C3=O)CC2=O)cc1 (stereo not drawn)	none
Cc1cccc(N(C)C(=O)CSc2nc3ncccc3o2)c1	none (no result: D2 ag-1, D2 PAM-2, D2 antag, D2 ag-2)
CC(=O)Nc1ccc(C2Nc3c(C)cc(C)cc3-c3cc(C)nn32)cc1 (stereo not drawn)	none (no result: D2 ag-1, D2 PAM-2, D2 antag)
CCOc1cc(C(=O)Nc2ccc3c(c2)OCO3)ccc1OCCOc1ccccc1Cl	D2 antag 32
COc1cccc(C(=O)Nc2ccc(C(=O)OCc3cc(=O)n4nc(C5CC5)sc4n3)cc2)c1	none (no result: D2 ag-1, D2 PAM-2, D2 antag)
Cc1ccc(S(=O)(=O)c2cc3ccccc3oc2=O)cc1	none
COc1ccccc1NC(=O)C1CCN(C(=O)c2sc3nc[nH]c(=O)c3c2C)CC1	none (no result: D2 ag-1, D2 PAM-2, D2 antag)
CCOC(=O)c1cc(-c2ccc(OC)cc2)n(CCC(=O)Nc2nc3ccc(OCC)cc3s2)c1C	none (no result: D2 ag-1, D2 PAM-2, D2 antag)
Cc1ccc(S(=O)(=O)Nc2nc3c(s2)C(=O)CC(C)(C)C3)cc1	none
CCn1c(SC(C)C(=O)NCC2CCCO2)nc2ccccc21 (stereo not drawn)	D2 antag 31.0
COc1ccccc1N(C)S(=O)(=O)c1ccc(C(=O)NCCc2ccc(F)cc2)cc1	none
Cc1cccc(Nc2ncnc(N)c2[N+](=O)[O-])n1	none
CC(C)N(C)c1ncnc2c1ncn2[C@H]1CN(Cc2ccc(Cl)cc2)C[C@@H](CO)O1	none (no result: D2 PAM-1, D2 antag, D2 ag-2)
COc1ccc(CN2CCN(C(c3ccc(F)cc3)c3ccc(F)cc3)CC2)c(OC)c1OC	none (no result: D2 PAM-1, D2 antag, D2 ag-2)
Fc1ccc(NC(=S)NC2CCN(Cc3ccccc3)CC2)cc1	none (no result: D2 PAM-1, D2 antag, D2 ag-2)
O=C(NC1CCCCC1)[C@H](O)[C@@H](O)C(=O)NC1CCCCC1	D2 antag 48.9
COc1ccc(CCN2C(=O)c3[nH]nc(-c4ccccc4O)c3C2c2cccc(Cl)c2)cc1 (stereo not drawn)	D2 PAM-2 91
COC(=O)C1=C(C(=O)OC)SC(=C2C(=S)C(C)(C)N(C(=O)CC(C)C)c3ccccc32)S1	D2 antag 30
COc1ccc(CCNC(=O)CN(c2ccc(C)cc2)S(=O)(=O)c2ccc(OC)cc2)cc1	none (no result: D2 ag-1, D2 PAM-2, D2 antag)
Nc1ccc(N2CCN(c3ncc(C(F)(F)F)cc3Cl)CC2)c(C(F)(F)F)c1	none (no result: D2 PAM-1, D2 ag-1, D2 PAM-2, D2 antag)
CN(Cc1ccccc1)Cc1c[nH]c2ccccc12	D2 antag 34.6
Cn1nnnc1Sc1ccc([N+](=O)[O-])cc1Cl	none
CC(C)Oc1ccc(CCC(=O)N/N=C/c2ccc3c(c2)OCO3)cc1	none
Cn1nnc2c(NCc3ccccc3)ncnc21	none (no result: D2 ag-1, D2 PAM-2, D2 antag, D2 ag-2)
Cn1c(CN2CCCCC2)nc2cc(NS(=O)(=O)c3ccc(F)cc3)ccc21	D2 antag 74
CCCC(CCC)C(=O)NC1CCN(Cc2ccccc2)CC1	none
Cn1c(=O)[nH]c(=O)c2c1nc(CN1CCN(c3ccccc3F)CC1)n2CCCc1ccccc1	D2 PAM-1 32
O=c1c2ccccc2[nH]c(=S)n1CCCN1CCN(C2CCCCC2)CC1	D2 antag 82
CC(Sc1ncn[nH]1)C(=O)Nc1cc(C(F)(F)F)ccc1Cl (stereo not drawn)	none
O=C(O)c1ccc(S(=O)(=O)c2ccc3c(c2)C(=O)N(NC(=O)c2ccc(O)cc2)C3=O)cc1	none
CC(C)OCCCNC(=O)CN1C(=O)COc2ccc(S(=O)(=O)N3CCOCC3)cc21	none (no result: D2 ag-1, D2 PAM-2, D2 antag)
COc1ccc(C)cc1NC(=O)C(NCC(O)c1ccccc1)c1ccccc1 (stereo not drawn)	D2 antag 33
CCOC(=O)c1[nH]c2ccc(OCC)cc2c1NC(=O)CN1CCN(c2ccccn2)CC1	D2 antag 36
Cc1ccc(C(C(=O)NC2CCCCC2)N(CCCN2CCOCC2)C(=O)c2snc(C(N)=O)c2N)cc1 (stereo not drawn)	D2 antag 49.2
O=C(Nc1ccc(O)cc1C(=O)O)c1cccs1	D2 antag 35
